Measurements taken from PubChem BioAssay.
Values without a mark were called inactive. The source made the active and inactive calls. Cut-off read from the data, not from the text of the source, unless noted: active = inhibition above about 33%; inactive = the rest.

Legend:
[1] = StAR promoter reporter inhibitors, counter-screen for LRH-1 inverse agonist project, cell-based, luminescence, high throughput (AID 651611; in the data active = inhibition above about 28%); conditions: StAR promoter luciferase reporter counterscreen, at 3.6 µM, active compounds read high
[2] = target: Nuclear receptor subfamily 5 group A member 2 (Homo sapiens) (UniProt O00482); test: LRH-1 (NR5A2) inverse agonists, retest, confirmation, cell-based, luminescence (AID 651613; in the data active = inhibition above about 42%;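 note: HEK293T cells co-transfected with LRH-1 and StAR promoter luciferase reporter; 0% = vehicle wells and 100% = parental cells lacking receptor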); conditions: cell-based LRH-1 luciferase reporter, inverse agonism; at 3.6 µM; active compounds read high
Sequence of Nuclear receptor subfamily 5 group A member 2 (Homo sapiens) (O00482 whole entry, looked up): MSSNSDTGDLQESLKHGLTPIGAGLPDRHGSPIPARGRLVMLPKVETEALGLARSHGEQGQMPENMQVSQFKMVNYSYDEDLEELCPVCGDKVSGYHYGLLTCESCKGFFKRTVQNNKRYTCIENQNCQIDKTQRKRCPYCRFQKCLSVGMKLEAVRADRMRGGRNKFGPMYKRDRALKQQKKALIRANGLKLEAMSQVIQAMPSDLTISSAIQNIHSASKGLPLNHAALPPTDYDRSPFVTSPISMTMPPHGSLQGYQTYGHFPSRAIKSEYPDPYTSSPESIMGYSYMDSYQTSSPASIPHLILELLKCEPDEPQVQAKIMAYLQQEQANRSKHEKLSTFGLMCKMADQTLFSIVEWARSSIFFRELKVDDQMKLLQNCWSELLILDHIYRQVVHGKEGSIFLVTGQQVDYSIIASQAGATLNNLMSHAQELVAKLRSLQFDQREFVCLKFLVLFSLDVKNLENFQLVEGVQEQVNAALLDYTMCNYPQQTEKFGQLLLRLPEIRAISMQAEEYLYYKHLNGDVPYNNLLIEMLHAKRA

[3] = target: Steroidogenic factor 1 (Homo sapiens) (UniProt Q13285); test: SF1 (NR5A1) inverse agonists, counter-screen for LRH-1 inverse agonist project, cell-based, luminescence, high throughput (AID 651614; in the data active = inhibition above about 44%;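 note: cells cotransfected with StAR promoter reporter and SF1 expression vector; 0% = vehicle on cells with receptor and 100% = vehicle on cells lacking receptor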); conditions: cell-based SF1 luciferase reporter, at 3.6 µM, active compounds read high
Sequence of Steroidogenic factor 1 (Homo sapiens) (Q13285 whole entry, looked up, the tested form may be a part): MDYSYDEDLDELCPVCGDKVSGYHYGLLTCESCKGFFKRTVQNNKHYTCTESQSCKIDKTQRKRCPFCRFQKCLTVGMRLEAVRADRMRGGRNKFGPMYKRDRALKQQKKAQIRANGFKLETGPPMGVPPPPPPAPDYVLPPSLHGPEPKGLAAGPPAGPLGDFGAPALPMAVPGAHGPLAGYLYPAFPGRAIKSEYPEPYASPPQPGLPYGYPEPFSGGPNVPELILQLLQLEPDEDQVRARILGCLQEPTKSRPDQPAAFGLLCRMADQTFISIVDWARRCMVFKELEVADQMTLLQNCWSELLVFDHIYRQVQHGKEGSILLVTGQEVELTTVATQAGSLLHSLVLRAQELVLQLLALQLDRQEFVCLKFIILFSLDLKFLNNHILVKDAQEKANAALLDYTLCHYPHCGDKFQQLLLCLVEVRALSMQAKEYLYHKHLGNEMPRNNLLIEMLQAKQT

[4] = VP16 transactivation reporter inhibitors, counter-screen for LRH-1 inverse agonist project, cell-based, luminescence, high throughput (AID 651615); conditions: Gal4-VP16 luciferase reporter cells, at 3.6 µM, active compounds read high
[5] = test system: transactivating tegument protein VP16 (Human herpesvirus 1); test: VP16 transactivation reporter inhibitors, counter-screen for SRC2 inhibitor project, cell-based, luminescence, single concentration (AID 652007; in the data active = inhibition above about 36%); conditions: cell-based VP16 transactivation luciferase reporter, at 8.9 µM, active compounds read high
[6] = target: Nuclear receptor coactivator 2 (Homo sapiens) (UniProt Q15596); test: SRC2 coactivator transcriptional activity inhibitors, confirmation, cell-based, luminescence, HEK293, triplicate (AID 652008;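 active = mean inhibition above 46.5%, the solvent-only control mean plus 3 SD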;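 note: 0% = DMSO-treated cells and 100% = Gossypol at 36 µM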); conditions: HEK293 GAL4-SRC2 luciferase reporter, at 8.9 µM, active compounds read high
Sequence of Nuclear receptor coactivator 2 (Homo sapiens) (Q15596 whole entry, looked up, the tested form may be a part): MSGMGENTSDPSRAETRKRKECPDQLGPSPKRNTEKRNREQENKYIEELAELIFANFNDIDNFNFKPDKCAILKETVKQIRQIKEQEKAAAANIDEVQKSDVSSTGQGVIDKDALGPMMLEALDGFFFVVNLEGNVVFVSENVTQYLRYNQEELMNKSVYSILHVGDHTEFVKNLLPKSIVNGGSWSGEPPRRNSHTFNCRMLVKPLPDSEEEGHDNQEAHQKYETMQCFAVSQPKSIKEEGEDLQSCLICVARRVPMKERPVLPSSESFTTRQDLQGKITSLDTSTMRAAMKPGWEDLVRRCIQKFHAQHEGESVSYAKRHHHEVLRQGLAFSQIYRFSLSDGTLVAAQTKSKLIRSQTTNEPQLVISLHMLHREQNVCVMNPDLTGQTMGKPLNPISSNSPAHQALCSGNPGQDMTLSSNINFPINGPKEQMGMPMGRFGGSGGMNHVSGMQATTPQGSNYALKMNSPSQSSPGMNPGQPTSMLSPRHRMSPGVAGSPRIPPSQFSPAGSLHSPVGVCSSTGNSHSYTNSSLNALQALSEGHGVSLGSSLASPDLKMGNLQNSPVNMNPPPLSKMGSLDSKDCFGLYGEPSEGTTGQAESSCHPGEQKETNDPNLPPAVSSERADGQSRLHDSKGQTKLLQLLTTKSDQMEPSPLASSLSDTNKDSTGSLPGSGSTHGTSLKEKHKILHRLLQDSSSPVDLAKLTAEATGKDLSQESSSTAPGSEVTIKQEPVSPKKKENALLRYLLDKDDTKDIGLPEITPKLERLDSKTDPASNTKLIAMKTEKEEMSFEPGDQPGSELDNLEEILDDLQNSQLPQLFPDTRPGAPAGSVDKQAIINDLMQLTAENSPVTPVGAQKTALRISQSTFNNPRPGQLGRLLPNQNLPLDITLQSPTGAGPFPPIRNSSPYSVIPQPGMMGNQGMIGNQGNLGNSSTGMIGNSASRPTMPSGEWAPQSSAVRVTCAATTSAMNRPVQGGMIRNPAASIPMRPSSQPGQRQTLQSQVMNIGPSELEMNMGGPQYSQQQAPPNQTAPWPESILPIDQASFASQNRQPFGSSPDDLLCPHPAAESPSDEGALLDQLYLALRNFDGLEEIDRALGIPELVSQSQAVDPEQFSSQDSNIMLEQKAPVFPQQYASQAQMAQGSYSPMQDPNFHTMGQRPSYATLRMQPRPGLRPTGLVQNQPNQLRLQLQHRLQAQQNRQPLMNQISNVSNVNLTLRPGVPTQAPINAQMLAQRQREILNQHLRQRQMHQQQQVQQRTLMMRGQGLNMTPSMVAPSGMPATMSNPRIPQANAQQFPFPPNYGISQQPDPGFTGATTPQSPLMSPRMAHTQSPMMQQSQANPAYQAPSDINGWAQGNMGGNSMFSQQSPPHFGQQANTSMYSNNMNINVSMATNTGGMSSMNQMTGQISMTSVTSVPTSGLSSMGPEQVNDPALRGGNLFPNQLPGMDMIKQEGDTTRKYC

SMILES	inhibition [1]	inhibition [2]	inhibition [3]	inhibition [4]	inhibition [5]	inhibition [6]
CCN(Cc1ccc(OC)c(F)c1)C(=O)CCl	31.7% (active)	78.7% (active)	73.3% (active)	21.3%	31.8%	49.5% (active)
Cc1cc2ccccn2c1C(=O)c1cccc([N+](=O)[O-])c1	10.1%	44% (active)	42%	-4.87%		
CN(C)C(=O)Cn1c(SCC(=O)Nc2ccc3c(c2)OCO3)nc2ccccc21	-0.98%	22.2%	28.2%	-0.46%		
COc1ccc(CC(NC(C)=O)C(=O)NC2CCN(c3nnnn3-c3ccccc3)CC2)cc1 (centres undefined)	10.5%	45.1% (active)	43.8% (active)	2.12%		
COc1ccc(NC(=O)COc2cccc3c2CCN(C)C3=O)c(OC)c1	20.5%	65.9% (active)	61.6% (active)	-23.8%		
CN(C)CCC(=O)N1C/C(=C/c2ccccc2)C(=O)/C(=C\c2ccccc2)C1	61.4% (active)	84% (active)	86.6% (active)	77.2% (active)	86.8% (active)	55.3% (active)
CCOc1ccc(NC(=O)COC(=O)C2COc3ccccc3O2)cc1 (centres undefined)	-6.6%	35.4%	28.8%	3.94%		
CCn1c(CN2CCN(c3ccc(Cl)cc3)CC2)nc2ccccc21	2.05%	46% (active)	36.1%	7.76%		
CS/C(=C\[N+](=O)[O-])Nc1ccc(OC(F)(F)F)cc1	42% (active)	83.9% (active)	84.6% (active)	9.63%		
CCCCCCCCCC[n+]1cccc2c3ccccc3ccc21	83.3% (active)	110% (active)	96.1% (active)	95.9% (active)	48.9% (active)	58.6% (active)
O=C(Cn1cc(COc2ccc(C(=O)c3ccccc3)cc2)nn1)c1ccc(O)cc1	25.8%	47.4% (active)	57% (active)	59.6% (active)		
COc1ccc(-c2sc(C(=O)c3ccc(Cl)cc3Cl)cc2CC(=O)O)cc1	17.8%	42.2% (active)	38%	-5.16%		
